High-throughput results: PubChem, National Center for Advancing Translational Sciences (NCATS)
In the library only some 3.3% were active in any assay of this set; here they are far more common.
NPSR antagonist: neuropeptide S receptor (human) antagonism, cAMP. AID 1461. 220,000 compounds, 1% hits. Potency, µM (top dose mostly 38.3 µM), most hits filed as inhibitors. Q6W5P4. CHO-NPSR cells, cAMP TR-FRET, antagonist mode; also: nearly all actives have a fitted effect of over 50% in size
12-hLO inh: blocks human 12-lipoxygenase activity. P18054. purified 12-hLO, xylenol orange hydroperoxide absorbance. Potency, µM (doses to about 57.1 µM), hits mostly inhibitors. 150,000 compounds, 0.12% hits. AID 1452; also: nearly all actives have a fitted effect of over 55% in size
Target sequence (P18054 whole entry, looked up): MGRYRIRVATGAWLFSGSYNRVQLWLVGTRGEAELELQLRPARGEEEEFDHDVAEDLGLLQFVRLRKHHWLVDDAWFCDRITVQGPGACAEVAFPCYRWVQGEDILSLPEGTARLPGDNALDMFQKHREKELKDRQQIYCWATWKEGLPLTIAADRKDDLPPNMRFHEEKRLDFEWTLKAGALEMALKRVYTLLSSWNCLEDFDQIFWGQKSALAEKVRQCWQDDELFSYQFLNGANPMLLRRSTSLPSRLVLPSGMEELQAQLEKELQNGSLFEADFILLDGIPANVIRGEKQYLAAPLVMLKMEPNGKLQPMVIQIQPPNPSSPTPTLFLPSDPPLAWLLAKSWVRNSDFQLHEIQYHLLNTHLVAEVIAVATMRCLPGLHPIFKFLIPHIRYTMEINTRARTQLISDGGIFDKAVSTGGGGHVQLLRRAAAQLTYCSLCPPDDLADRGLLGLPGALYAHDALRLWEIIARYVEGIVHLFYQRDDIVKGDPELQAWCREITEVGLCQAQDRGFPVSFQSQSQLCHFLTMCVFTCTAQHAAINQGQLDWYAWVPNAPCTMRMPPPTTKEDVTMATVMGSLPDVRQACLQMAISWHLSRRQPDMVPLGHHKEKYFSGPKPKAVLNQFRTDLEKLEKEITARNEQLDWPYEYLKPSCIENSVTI
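Lipoxygenase turnover measured by absorbance at 573 and 405 nm after Fe-XO development. Human 12hLO 150 nM, arachidonate 40 uM, pH 7.0 Hepes buffer with detergent; 15 min compound preincubation, 30 min reaction.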
PNC assembly inh: perinucleolar compartment assembly inhibition; PC3M PTB-GFP, PNC prevalence imaging, 16 h; stronger effect = lower value; 140,000 compounds, 3.1% hits; activity change (PNC), negative = inhibition, % at 10 µM;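 active = readout at or below -70, meaning at least 70% loss of cells showing the perinucleolar compartment, a nuclear body marking cancer cells; inconclusive = readout between -30 and a set limit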
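Read-out is percentage of cells bearing a perinucleolar compartment, from automated 20x imaging of fixed, Hoechst-stained PC3M PTB-GFP cells. Cells were seeded 4 h, then exposed 16 h to compound (23 nl of library stock) in duplicate plates.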
HTT cytoprotect: Huntington cell model cytoprotection by ATP luminescence; PC12 HTT-Q103 induced, cytoprotection, ATP luminescence, 40 h; Potency, µM (highest dose often 56.4 µM), usual class: activators; 230,000 compounds, 0.14% hits; AID 1471; also: nearly all actives have a fitted effect of over 45% in size
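Stable PC12 Q103-GFP cells in serum-supplemented, phenol red-free DMEM; induction by tebufenozide at 100 nM final; compound dose series; cell viability quantified luminescently from ATP.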
HttQ103 aggreg: mutant huntingtin aggregation inhibition. PC12 HttQ103-GFP aggregates, Acumen cytometry, 40 h. Potency, µM (highest dose often 46.1 µM), actives largely listed as inhibitors. 220,000 compounds, 1.1% hits. AID 1688; also: nearly all actives have a fitted effect of over 60% in size
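Aggregate formation scored by laser-scanning cytometer (488 excitation, 500–530 emission) in lysed PC12 cells expressing Q103-GFP after 100 nM tebufenozide induction; library tested in dose series, with ATPLite reagent added in the multiplex.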
IMPase inh: membrane-permeable compound that blocks inositol monophosphatase | P97697 | CHO-M1 cells, IP1 accumulation, HTRF TR-FRET ratio | inhibition (IP1 accumulation), % at 46.1 µM | 120,000 tested, under 10 active | AID 901; active = well fitted curve in the direction sought with a large enough effect in the signal ratio, not every such curve was filed as active; inconclusive = small, poorly fitted or top-dose-only effect, or a change in a side signal; inactive = no such curve, though single readings can be large or run the other way; the % refers to the signal ratio;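 also: cells stimulated with carbachol in lithium chloride buffer; higher means more IMPase inhibition seen as more IP1 and lower FRET ratio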
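CHO-M1, 2000 cells/well, cultured 16–30 h; cpd up to 46 uM; carbachol (50 uM solution, stimulation buffer w/ 50 mM LiCl, pH 7.4), 30 min 37C; IP-One TR-FRET, 10 min RT; Ex 320/Em 665, 620; Hill-fit AC50.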
Numbers stand for hits; - = inactive; ? = inconclusive; . = no result given; [ ] = dose if it differs, or a comment. Unless noted, calls follow the shape of the dose curve; as a rule, active = well fitted curve in the direction sought with a large enough effect; inconclusive = small, poorly fitted or top-dose-only effect, or another doubt; inactive = no such curve, though single readings can be large; an effect the other way counts as inactive or inconclusive.

SMILES | NPSR antagonist | 12-hLO inh | PNC assembly inh | HTT cytoprotect | HttQ103 aggreg | IMPase inh
Cc1cccc(NC(=S)N(CCN(C)C)Cc2cc3cc(C)ccc3[nH]c2=O)c1 | - | . | . | -[10 µM] | -[9.22 µM] | .
COC(=O)C/C=C\[C@H](C)[C@@H](OCc1ccccc1Br)C(C)C | . | . | . | -[10 µM] | . | .
CCOC(=O)c1ccccc1NS(=O)(=O)c1ccc(OCC)cc1 | - | - | - | -[10 µM] | 11µM | -
CN(NS(=O)(=O)c1ccccc1)c1nc2ccccc2nc1C(F)(F)F | - | - | - | - | - | -
Nc1nc(Cc2ccccc2)nc(Cc2ccccc2)c1-c1ccccc1 | . | -[11.4 µM] | . | -[10 µM] | . | .
CCC(C)C(=O)OC1C2CC3=C4CC(=O)OC(c5ccoc5)[C@]4(C)CCC3[C@@](C)(C2=O)C(CC(=O)OC)C1(C)C (stereo partly drawn) | . | - | . | ? | . | .
Cc1c(C(=O)Nc2cccc(Cl)c2)c2ccccn2c1CCc1ccncc1 | - | - | - | -[10 µM] | - | ?
COc1ccc2c(CC(=O)Nc3ccc(OC)c(NS(=O)(=O)c4ccc(F)cc4)c3)coc2c1 | ? | - | -126.8 | -[10 µM] | - | -
COc1ccc(Cc2nnc(NS(=O)(=O)c3ccccc3)s2)cc1 | - | . | . | -[10 µM] | -[9.22 µM] | .
CCC1C/C(=C\c2cccnc2)C(=O)/C(=C/c2cccnc2)C1 (stereo not drawn) | - | - | -125 | -[10 µM] | 22µM | .
CN(C)c1ccc(-c2cncnc2NCc2cccnc2)cc1 | . | . | . | - | . | .
O=C(Nc1cccc2ncccc12)c1ccc(F)cc1 | - | - | - | -[10 µM] | - | .
O=C(NCc1ccccn1)c1cc(-c2ccccc2Cl)nc2ccccc12 | - | - | -88 | -[10 µM] | - | .
Cn1ncc2c(Cl)ncnc21 | . | -[11.4 µM] | . | -[10 µM] | . | .
CCOC(=O)c1cc(NC(=O)COC)ccc1O | - | . | . | -[10 µM] | -[9.22 µM] | .
C[C@@](Cc1ccccc1)(NC(=O)CN)c1ccccc1 | . | - | . | ? | - | -
Cc1ccc(S(=O)(=O)CC(=O)N(C)C)cc1 | - | - | -100 | -[10 µM] | - | -
C/C(=N/NC(=O)CNC(=O)c1ccccn1)c1ccccc1 | - | - | ? | -[10 µM] | - | .
N#C/C(=C/c1ccc(N2CCCCCC2)o1)c1ccc(Cl)cc1 | 10µM | ? | - | - | - | -
O=C(Nc1nnc(-c2ccc(F)cc2)o1)c1cc(Cl)sc1Cl | - | - | - | -[10 µM] | 11µM | .
O=C(NC(Cc1ccccc1)c1nc2ccccc2[nH]1)c1ccc(Cl)c([N+](=O)[O-])c1 (stereo not drawn) | - | - | - | -[10 µM] | 7.94µM | -
COc1ccccc1Nc1ncccc1C(=O)O | - | - | -100 | - | - | -
CCCCOc1ccc(Cl)cc1CSc1nnc(C)n1N | - | - | -97.1 | - | - | -
Cc1cccc(OCC(=O)Nc2ccc(N3CCN(C(=O)c4ccccc4)CC3)cc2)c1 | - | - | - | -[0.074 µM] | 13µM | .
O=C(/C=C/c1cccc([N+](=O)[O-])c1)OC1CCCCC1=O (stereo not drawn) | - | . | . | -[10 µM] | - | .
SMILES | NPSR antagonist | 12-hLO inh | PNC assembly inh | HTT cytoprotect | HttQ103 aggreg | IMPase inh
O=C(OCn1ncc(Br)c(Br)c1=O)c1ccccc1Cl | 2.5µM | - | - | - | ? | ?
CCOC(=O)c1ccc(NC(=O)Nc2cc3c(cc2N2CCCC2)n(C)c(=O)n3C)cc1 | . | . | . | . | . | -
CCOc1ccc2[nH]c(=O)c(CN(Cc3ccco3)Cc3nnnn3Cc3ccccc3)cc2c1 | - | - | - | - | - | -
CC1CCCCN1CCCNC(=O)c1cc(Br)c(Br)[nH]1 (stereo not drawn) | - | . | . | -[10 µM] | -[9.22 µM] | .
COc1ccc2c(c1)c1ccccc1n2C | - | - | ? | -[10 µM] | 12.6µM | -
CCN(Cc1ccccc1)S(=O)(=O)c1ccc(C(=O)Nc2nnc(-c3ccccc3OC)o2)cc1 | - | - | ? | -[10 µM] | 22µM | -
O=C(/C=C/c1ccc2c(c1)OCO2)Nc1nc2ccc(F)cc2s1 | - | . | . | -[10 µM] | -[9.22 µM] | .
C=CCOc1c2ccc(C(=O)NCc3ccc(OC)cc3)cc2nn1C | - | - | -109 | - | - | -
CCC(C)OC(=O)/C(C#N)=C\c1ccc(-c2ccccc2Cl)o1 (stereo not drawn) | . | . | . | . | . | -
CCOc1ccc(S(=O)(=O)N2CCN(C(=S)NCc3ccco3)CC2)cc1 | - | - | -86.6 | -[10 µM] | - | .
COc1ccc(OCc2cccc(C(=O)NN)c2)cc1 | - | - | ? | . | - | .
Nc1nc(CSc2nc3ccccc3s2)nc(N2CCOCC2)n1 | - | . | . | -[10 µM] | -[9.22 µM] | .
COc1cc(C(=O)N/N=C/c2cc([N+](=O)[O-])cs2)cc(OC)c1OC | - | - | -103 | . | - | .
O=C(Nc1ccccc1)N1N=C(c2cccs2)CC1c1cccs1 (stereo not drawn) | - | - | -102 | -[0.074 µM] | ? | .
CC(C)(C)C(=O)Cn1c(=N)n(Cc2ccccc2)c2ccccc21 | - | - | -119 | -[10 µM] | - | -
CC(C)C(=O)NC(c1ccccc1)c1cc([N+](=O)[O-])c2cccnc2c1O (stereo not drawn) | - | ? | - | -[10 µM] | 8.91µM | .
C[C@@H](CN1c2ccccc2Sc2ccccc21)N(C)C | . | - | . | - | . | -
CC[C@H](Cc1c(I)cc(I)c(N)c1I)C(=O)O | . | - | . | - | - | -
Cc1cc(-c2ccccc2)nc(Oc2ccc(C(C)(C)C)cc2)c1S(C)(=O)=O | ? | - | - | - | - | -
COc1cccc(CC2(CO)CCCN(Cc3c(C)cc(C)cc3-n3cccn3)C2)c1 (stereo not drawn) | - | . | . | -[10 µM] | -[9.22 µM] | .
O=C(c1ccco1)N1CCC2(CCCN(c3ncccn3)C2)CC1 | . | - | . | - | . | .
O=S(=O)(Cc1ccccc1)N1CCCC1 | - | - | -100 | - | - | -
COc1ccc(-c2cc(=O)oc3cc(OC(=O)C4CCCCC4)c(Cl)cc23)cc1 | - | - | - | -[10 µM] | 0.28µM | .
Cc1cnc(C)c(N2CCC(C(=O)NCc3cccs3)CC2)n1 | - | - | -127 | - | - | -
COc1cc2c(C(=O)NCc3ccc4c(c3)OCO4)cn(CC(C)C)c(=O)c2cc1OC | - | - | -112.5 | -[10 µM] | - | -
O=C(COC(=O)c1n[nH]c2ccccc12)NC(=O)NC1CCCCC1 | ? | - | -127 | - | - | -
Cc1ccc(NCC(O)C(O)C(O)CO)c(N=Nc2ccccc2)c1C (stereo not drawn) | - | . | . | -[10 µM] | -[9.22 µM] | .
Nc1nc(=S)c2[nH]cnc2[nH]1 | . | - | . | - | . | .
